Assay results: the GenesisPotency data set
Out of some 370,000 compounds screened, about 1,100 (0.3%) were called active. Inconclusive results (about 1%) are left out. The call rests on the fitted dose curve; in most records, active means well fitted activation curve with a large enough effect; inconclusive means small, poorly fitted or top-dose-only effect; inactive means flat fitted curve, though single readings scatter. The entries come from a sample that favours actives as a whole.

These compounds were tested against T1, Relaxin receptor 1, Homo sapiens (UniProt Q9HBX9) (assay: qHTS Assay for Agonists of the Relaxin Receptor RXFP1).
T1 sequence (whole entry): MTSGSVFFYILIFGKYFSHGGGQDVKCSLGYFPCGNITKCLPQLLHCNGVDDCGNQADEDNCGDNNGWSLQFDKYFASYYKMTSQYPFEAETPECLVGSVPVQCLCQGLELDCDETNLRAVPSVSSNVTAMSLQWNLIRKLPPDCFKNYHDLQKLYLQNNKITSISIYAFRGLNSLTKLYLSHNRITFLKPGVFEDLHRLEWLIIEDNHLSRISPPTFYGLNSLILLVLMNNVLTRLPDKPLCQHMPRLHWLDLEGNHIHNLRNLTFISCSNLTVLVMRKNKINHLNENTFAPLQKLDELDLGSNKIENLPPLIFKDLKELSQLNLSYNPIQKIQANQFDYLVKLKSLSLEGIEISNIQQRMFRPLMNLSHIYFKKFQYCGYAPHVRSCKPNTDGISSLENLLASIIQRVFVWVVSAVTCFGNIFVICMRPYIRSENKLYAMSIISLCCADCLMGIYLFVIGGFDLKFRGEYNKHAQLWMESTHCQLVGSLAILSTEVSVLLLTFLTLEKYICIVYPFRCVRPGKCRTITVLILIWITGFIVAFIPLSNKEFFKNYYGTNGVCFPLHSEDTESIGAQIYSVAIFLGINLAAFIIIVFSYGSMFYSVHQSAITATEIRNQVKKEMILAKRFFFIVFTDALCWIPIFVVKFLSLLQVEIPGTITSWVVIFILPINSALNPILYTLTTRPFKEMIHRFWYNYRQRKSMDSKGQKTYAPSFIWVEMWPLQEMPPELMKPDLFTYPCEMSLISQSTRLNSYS
`CCCC[N+](CCCC)(CCCC)CCCC.Nc1ncnc2c1ncn2[C@@H]1O[C@H](COS(=O)(=O)[O-])[C@@H](O)[C@H]1O` was tested, and the outcome was “active”.
